ChEMBL document CHEMBL3988442, “University of Dundee, Small-Polar-MMV Screening Library” (2021)
For some of these results: Measured potencies and affinities stand elsewhere.

What was measured:
Set-up in all cases: scale not given: direction of the effect not stated beside the values
[1] = target: Protein translocase subunit SecA (Escherichia coli (strain K12)) (UniProt P10408); experiment: Assay to Identify E. coli SecA ATPase Inhibitors; assay type: functional; settings: 30 µM
[2] = target: T1, Ubiquitin-activating enzyme e1, putative (Leishmania donovani (strain BPK282A1)) (UniProt E9BSI1); experiment: Leishmania donovani Ubiquitin Activating Enzyme (LdE1); assay type: functional; settings: 30 µM
T1 sequence (whole entry): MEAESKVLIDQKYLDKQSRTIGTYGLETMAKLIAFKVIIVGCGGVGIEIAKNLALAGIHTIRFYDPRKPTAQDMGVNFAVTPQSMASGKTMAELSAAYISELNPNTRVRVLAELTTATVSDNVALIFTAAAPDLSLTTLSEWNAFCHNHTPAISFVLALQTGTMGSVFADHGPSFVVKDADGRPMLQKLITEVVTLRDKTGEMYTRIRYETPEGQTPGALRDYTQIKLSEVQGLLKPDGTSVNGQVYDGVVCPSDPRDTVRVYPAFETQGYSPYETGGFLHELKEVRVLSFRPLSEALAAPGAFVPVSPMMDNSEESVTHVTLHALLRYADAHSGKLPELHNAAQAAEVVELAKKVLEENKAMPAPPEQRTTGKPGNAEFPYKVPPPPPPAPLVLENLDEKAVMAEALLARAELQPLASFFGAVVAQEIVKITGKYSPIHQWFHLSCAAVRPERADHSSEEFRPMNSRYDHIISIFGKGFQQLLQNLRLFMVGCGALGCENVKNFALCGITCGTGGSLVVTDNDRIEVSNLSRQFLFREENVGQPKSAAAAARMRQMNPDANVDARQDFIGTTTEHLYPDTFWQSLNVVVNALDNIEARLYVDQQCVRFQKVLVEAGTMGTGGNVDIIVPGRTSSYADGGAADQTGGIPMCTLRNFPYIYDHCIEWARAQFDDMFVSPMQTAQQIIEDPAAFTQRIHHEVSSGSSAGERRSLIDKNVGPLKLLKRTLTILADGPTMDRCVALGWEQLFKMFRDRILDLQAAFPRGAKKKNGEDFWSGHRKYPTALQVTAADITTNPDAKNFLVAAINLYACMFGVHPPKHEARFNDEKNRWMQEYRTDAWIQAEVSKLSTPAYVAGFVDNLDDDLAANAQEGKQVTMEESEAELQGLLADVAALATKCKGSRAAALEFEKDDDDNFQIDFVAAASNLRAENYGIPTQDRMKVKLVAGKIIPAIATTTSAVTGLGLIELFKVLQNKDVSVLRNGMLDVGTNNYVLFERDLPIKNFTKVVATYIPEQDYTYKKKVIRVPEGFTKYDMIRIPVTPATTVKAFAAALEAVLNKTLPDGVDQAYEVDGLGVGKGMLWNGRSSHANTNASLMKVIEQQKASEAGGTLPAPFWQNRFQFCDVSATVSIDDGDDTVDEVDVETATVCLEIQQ

[3] = target: AMP-activated protein kinase, AMPK (Homo sapiens) (UniProt P54646+O43741+P54619+Q9UGJ0+Q9Y478+Q13131+Q9UGI9); experiment: AMP-dependent Kinase enzyme assay. An in vitro enzyme assay that detects ADP turnover that is directly proportional to AMPK activity. This uses naive AMPK that is activated during the assay with MK-8722; assay type: functional; settings: 30 µM
[4] = target: Sialic acid-binding Ig-like lectin 9 (Homo sapiens) (UniProt Q9Y336); experiment: Hs-Siglec9 ALPHAscreen SOP 20170721; settings: 10 µM
Sequence of Sialic acid-binding Ig-like lectin 9 (Homo sapiens) (Q9Y336 whole entry): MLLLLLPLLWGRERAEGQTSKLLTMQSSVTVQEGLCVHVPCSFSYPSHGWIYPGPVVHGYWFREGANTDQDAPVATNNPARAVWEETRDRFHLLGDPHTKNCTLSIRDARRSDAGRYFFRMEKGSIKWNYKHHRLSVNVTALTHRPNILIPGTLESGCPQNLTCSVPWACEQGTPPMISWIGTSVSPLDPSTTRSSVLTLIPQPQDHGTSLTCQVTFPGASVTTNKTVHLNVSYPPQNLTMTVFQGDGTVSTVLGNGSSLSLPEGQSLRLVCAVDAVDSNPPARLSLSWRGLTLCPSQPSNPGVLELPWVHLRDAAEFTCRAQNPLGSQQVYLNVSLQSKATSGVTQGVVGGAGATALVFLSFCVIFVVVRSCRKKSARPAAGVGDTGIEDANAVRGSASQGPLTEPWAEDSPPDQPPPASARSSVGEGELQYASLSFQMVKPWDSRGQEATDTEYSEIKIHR

Trypanosoma cruzi = experiment: Trypanosoma cruzi phosphomannomutase and mannose-1-phosphate guanylyltransferase assay; assay type: functional; settings: 10 µM
[5] = target: T2, Arginase-2, mitochondrial (Homo sapiens) (UniProt P78540); experiment: in vitro enzyme assay to detect the production of urea directly proportional to the activity of Arginase II; assay type: functional; settings: 33.3 µM; further: in the data most compounds retested in dose-response had high values
T2 sequence (whole entry): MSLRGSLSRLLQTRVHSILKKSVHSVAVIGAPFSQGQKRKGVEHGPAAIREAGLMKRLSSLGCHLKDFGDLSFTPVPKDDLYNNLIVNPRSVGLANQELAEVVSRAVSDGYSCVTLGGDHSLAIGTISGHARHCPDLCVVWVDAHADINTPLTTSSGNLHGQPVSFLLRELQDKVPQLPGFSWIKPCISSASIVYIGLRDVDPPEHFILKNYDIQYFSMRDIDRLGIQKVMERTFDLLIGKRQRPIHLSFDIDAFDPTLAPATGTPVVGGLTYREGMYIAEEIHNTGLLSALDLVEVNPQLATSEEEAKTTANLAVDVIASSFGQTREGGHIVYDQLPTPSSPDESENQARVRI

[6] = target: T3, Proteasome subunit beta (Trypanosoma cruzi) (UniProt O96673); experiment: Trypanosoma cruzi proteasome chymotrypsin-like activity (TcProtChymo) assay.; further: in the data most compounds retested in dose-response had high values; assay type: functional; settings: 9.37 µM
T3 sequence (whole entry): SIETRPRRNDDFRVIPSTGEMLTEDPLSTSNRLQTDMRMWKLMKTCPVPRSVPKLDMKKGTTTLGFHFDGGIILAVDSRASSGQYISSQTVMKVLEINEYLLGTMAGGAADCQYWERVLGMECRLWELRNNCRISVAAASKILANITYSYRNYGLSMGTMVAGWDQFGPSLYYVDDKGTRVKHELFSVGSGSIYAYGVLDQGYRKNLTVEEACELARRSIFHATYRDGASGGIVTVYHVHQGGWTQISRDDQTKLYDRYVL

Homo sapiens = species on record: Homo sapiens; experiment: To identify inhibition of the IFN signalling (Jak-Stat) pathway via expression of an eGFP reporter gene under the control of an IFN-stimulated response element (ISRE) containing MxA promoter.; assay type: functional; settings: 30 µM
[7] = target: T4, Tyrosyl-tRNA synthetase, putative (Trypanosoma cruzi (strain CL Brener)) (UniProt Q4DSP6); experiment: Trypanosoma cruzi tyrosyl tRNA synthetase (TcYRS) _High Tyrosine SOP; assay type: functional; settings: 30 µM; further: in the data most compounds retested in dose-response had high values
T4 sequence (whole entry): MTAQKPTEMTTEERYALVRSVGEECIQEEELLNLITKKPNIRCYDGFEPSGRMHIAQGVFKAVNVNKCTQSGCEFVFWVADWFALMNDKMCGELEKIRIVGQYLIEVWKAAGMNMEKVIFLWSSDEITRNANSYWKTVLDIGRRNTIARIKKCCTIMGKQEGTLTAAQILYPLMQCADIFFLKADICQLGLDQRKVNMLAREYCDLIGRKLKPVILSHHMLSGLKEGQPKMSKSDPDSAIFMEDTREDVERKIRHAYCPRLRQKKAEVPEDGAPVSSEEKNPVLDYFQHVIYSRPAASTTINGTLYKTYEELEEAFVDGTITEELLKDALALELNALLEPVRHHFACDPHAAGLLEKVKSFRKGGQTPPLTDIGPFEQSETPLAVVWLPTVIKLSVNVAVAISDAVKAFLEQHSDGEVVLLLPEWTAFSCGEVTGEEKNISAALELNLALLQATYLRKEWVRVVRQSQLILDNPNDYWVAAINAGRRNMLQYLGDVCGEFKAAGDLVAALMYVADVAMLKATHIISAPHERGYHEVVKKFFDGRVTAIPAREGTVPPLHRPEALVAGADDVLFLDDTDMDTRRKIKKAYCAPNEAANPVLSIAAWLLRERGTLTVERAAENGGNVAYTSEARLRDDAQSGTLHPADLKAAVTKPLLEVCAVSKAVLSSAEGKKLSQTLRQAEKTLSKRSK

[8] = target: T4, Tyrosyl-tRNA synthetase, putative (Trypanosoma cruzi (strain CL Brener)); experiment: Trypanosoma cruzi tyrosyl tRNA synthetase (TcYRS) SOP; assay type: functional; settings: 30 µM
[9] = target: Chromo domain-containing protein 1 (Saccharomyces cerevisiae (strain ATCC 204508 / S288c) (Baker's yeast)) (UniProt P32657); experiment: ScCHD-1 Enzyme Inhibition Assay; assay type: functional; settings: 30 µM; further: in the data most compounds retested in dose-response had high values
Sequence of Chromo domain-containing protein 1 (Saccharomyces cerevisiae (strain ATCC 204508 / S288c) (Baker's yeast)) (P32657 whole entry, the tested form may be a part): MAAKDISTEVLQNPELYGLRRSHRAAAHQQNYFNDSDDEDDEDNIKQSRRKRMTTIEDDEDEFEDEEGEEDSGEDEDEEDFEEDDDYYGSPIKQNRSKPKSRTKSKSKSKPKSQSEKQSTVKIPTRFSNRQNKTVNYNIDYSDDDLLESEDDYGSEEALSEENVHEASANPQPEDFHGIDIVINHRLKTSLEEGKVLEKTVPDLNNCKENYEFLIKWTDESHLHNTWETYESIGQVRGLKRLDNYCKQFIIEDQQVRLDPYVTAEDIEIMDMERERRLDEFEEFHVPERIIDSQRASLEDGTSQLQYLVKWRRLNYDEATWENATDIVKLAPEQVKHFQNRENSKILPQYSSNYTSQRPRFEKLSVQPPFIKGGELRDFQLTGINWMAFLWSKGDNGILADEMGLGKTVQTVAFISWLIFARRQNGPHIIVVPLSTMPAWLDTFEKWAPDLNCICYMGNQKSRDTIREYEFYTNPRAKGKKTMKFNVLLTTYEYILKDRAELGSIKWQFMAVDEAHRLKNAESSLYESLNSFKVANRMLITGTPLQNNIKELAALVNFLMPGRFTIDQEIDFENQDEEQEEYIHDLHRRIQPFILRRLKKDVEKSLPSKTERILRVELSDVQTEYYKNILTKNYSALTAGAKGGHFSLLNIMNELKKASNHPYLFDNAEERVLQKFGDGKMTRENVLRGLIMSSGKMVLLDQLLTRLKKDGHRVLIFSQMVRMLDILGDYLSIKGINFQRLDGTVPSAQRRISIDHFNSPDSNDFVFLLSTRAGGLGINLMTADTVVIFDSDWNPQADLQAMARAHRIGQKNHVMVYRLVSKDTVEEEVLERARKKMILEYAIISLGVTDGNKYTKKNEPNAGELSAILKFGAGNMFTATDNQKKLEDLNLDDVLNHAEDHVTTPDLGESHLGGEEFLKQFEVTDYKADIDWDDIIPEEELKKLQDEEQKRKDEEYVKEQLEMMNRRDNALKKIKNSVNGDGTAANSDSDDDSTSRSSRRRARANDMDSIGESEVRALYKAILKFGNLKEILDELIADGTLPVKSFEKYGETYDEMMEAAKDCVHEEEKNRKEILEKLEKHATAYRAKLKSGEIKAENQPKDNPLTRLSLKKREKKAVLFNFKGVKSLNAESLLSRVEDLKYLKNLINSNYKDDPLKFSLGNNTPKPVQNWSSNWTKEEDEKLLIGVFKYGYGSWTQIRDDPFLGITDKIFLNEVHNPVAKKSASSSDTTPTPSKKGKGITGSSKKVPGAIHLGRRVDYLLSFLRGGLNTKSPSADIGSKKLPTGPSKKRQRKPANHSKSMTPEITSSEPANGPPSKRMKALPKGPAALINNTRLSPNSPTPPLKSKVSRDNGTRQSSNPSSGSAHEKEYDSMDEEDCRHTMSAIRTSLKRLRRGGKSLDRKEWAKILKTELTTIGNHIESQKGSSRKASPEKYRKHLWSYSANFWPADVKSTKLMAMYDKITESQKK

Sequence of Protein translocase subunit SecA (Escherichia coli (strain K12)) (P10408 whole entry): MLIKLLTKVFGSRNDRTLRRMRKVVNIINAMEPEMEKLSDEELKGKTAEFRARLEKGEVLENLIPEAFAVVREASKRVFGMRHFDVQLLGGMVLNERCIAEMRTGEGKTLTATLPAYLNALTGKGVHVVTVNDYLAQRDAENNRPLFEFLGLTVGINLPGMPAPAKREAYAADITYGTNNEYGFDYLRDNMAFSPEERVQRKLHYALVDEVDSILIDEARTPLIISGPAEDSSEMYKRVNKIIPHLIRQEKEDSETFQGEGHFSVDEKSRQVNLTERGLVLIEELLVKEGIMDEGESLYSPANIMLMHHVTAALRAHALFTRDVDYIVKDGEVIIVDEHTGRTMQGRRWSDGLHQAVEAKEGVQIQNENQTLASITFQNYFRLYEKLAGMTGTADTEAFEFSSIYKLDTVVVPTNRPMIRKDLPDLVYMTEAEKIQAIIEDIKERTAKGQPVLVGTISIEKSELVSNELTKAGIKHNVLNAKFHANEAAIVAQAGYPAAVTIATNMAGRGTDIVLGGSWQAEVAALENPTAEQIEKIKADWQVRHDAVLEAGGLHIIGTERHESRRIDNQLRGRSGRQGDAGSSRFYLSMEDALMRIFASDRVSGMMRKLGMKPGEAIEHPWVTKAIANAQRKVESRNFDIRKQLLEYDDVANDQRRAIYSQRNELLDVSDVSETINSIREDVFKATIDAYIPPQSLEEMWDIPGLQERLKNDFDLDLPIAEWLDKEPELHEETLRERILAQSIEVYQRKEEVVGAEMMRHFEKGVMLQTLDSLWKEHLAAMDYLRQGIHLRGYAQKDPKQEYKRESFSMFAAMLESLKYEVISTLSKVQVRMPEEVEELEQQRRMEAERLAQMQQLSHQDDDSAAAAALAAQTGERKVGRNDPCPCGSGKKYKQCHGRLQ

Compound	Percent Effect [1] [%]	Percent Effect [2] [%]	Percent Effect [3] [%]	Percent Effect [4] [%]	Percent Effect (Trypanosoma cruzi) [%]	Percent Effect [5] [%]	Percent Effect [6] [%]	Percent Effect (Homo sapiens) [%]	Percent Effect [7] [%]	Percent Effect [8] [%]	Percent Effect [9] [%]
COc1cccc(CNC(=O)C(c2cccc(F)c2)N2CCOCC2)c1 (stereo not given)	-6.42	18.4	-1.09	6.14	2.82	-5.92	4.12	5.78	6.38	18.2	-11.1
CCN1CCN(C(=O)C(C)N2CCN(Cc3nccn3C)CC2)CC1 (stereo not given)	-3.29	2.7	-1.16	6.16	6.59	-4.99	1.08	-7.4	0.99	3.66	2.46
Cc1ccc(C(=O)N2CCCC(C(=O)N3CCCCC3)C2)c(O)c1 (stereo not given)	-7.91	10.8	-4.33	-0.223	-5.19	-1.2	-2.7	12.5	2.46	1.24	-4.49
CCOC(=O)CCC(=O)N1CCC(Oc2ccc(C(F)(F)F)cn2)CC1	-1.66	7.79	4.3	13.1	-6.41	-1.94	14.1	20.3	3.17	11.5	-5.92
Cc1occc1C(=O)N1CCCC2(CCN(CCN3CCCC3)C2=O)C1 (stereo not given)	-3.31	-2.6	-1.22	14.5	6.79	-12.4	7.82	-2.84	-11.8	-11.1	-0.372
CN1CC(=O)N(c2cccc(F)c2)CC12CCNC2 (stereo not given)	-5.9	0	3.44	-2.82	-3.03	-4.78	10.7	12.5	-1.08	5.13	1.85
CC(CN1CCCC1)C(=O)N1CCC(c2nccn2CC2CC2)CC1 (stereo not given)	-4.31	13.5	-3.47	27.7	10.2	2.86	16.2	5.41	7.94	21.9	-11.2
O=C(Cc1ccsc1)N1CCn2cc(CN3CCCC3)nc2C1	-1.1	8.22	-4.43	11.5	8.33	-9.98	20.1	-16	14.6	23.5	-4.19
CCc1csc(C2CCCN(C(=O)c3c[nH]c(C)n3)C2)n1 (stereo not given)	-1.65	7.79	-3.3	1.9	6.18	-1.78	-3.88	-6.54	2.91	12.2	-6.32
CC1(NC(=O)Cc2csc(C(C)(C)C)n2)CCS(=O)(=O)C1 (stereo not given)	-7.31	19.2	-17.7	20.2	9.01	7.27	13.7	17.5	4.3	17.5	-4.8
CCSCCNC(=O)C(c1cccc(C)c1)N(C)C (stereo not given)	0.71	16.2	4.54	18.5	4.83	1.43	12.1	20.1	6.88	17.1	-11.3
Cc1ccsc1CNc1cc(N2CCCC2CO)ncn1 (stereo not given)	-9.04	11.4	-19.2	6.66	1.33	-1.07	8.23	12.1	0	17.7	-31
Cc1cc(CN2CCN(C(=O)NCc3ccc(C)s3)CC2)no1	-0.722	17.7	-2.9	3.54	-4.82	10.3	3.85	15.8	2.46	21.5	-5.4
CC1=Nc2c(c(=O)[nH]n2C(C)C)C(c2cccs2)S1 (stereo not given)	-7.07	-1.33	2.48	1.91	0.197	-3.7	9.8	11.9	19.1	25.6	-2.82
CCOCC(=O)NC1(c2cccc(Br)c2)CC1	-8.13	0	0.838	9.79	-3.67	-2.38	7.76	13.1	-1.59	-2.44	-3.38
Cc1ccc(C)c(OCCN2CCC(N3CCNC3=O)CC2)c1	-3.83	10.8	-16.9	6.39	-2.69	2.03	1.62	6.79	4.95	13.4	-0.537
CCN1C(=O)C(C)(C)c2cc(NC(=O)c3ccco3)ccc21	-5.66	10.4	17.2	5.8	1.48	-13.8	12.7	19.7	12.9	21	0.612
Cc1cc(C(=O)N2CCC(c3nccn3Cc3ccncc3)CC2)no1	-4.98	8.22	5.77	-7.08	-0.979	5.46	12.6	7.62	8.6	15	-1.03
CCN1CC2(CCC1=O)CCN(C(=O)c1ccc(Cl)cc1O)CC2	0.161	12.5	-4.82	5.1	4.37	25.6	4.56	19.3	4.21	15.4	-5.87
CC(C)N1CCc2c(C#N)c(NCc3ccco3)n3cnnc3c2C1	-3.81	7.89	6.37	-3.12	-3.8	3.55	15.4	-16.1	1.06	7.79	-9.63
